Assay [1] has as its system Zika virus NS2B-NS3 protease (linked construct). The assay can be described thus: Primary screen NINDS Rhodamine qHTS for Zika virus inhibitors (AID 1347160). Also: nearly all actives have a fitted effect of over 55% in size. As to activity change, negative = inhibition: % is scaled to controls: 0 for no effect and ±100 for the full control effect. The gist of the method:
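Percent inhibition, normalized to uninhibited and enzyme-free controls, is fitted to a 4-parameter Hill equation. Fluorescence change comes from a 15-min cleavage of 1.5 microM bis-peptide Rhodamine110 substrate by 25 nM linked NS2B-NS3 at room temperature.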

The target in assay [2] is Calcium and integrin-binding protein 1 (Homo sapiens) (UniProt Q99828). The assay can be described thus: Primary qHTS for Identification of Calcium Integrin Binding Protein 1 (CIB1) Competitor (AID 1508620).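 Also: GST tagged CIB1 binding a fluorescein labelled alphaIIb integrin peptide tracer; top concentration of the series differs between compounds; % is scaled to controls: 0 for no effect and ±100 for the full control effect.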 The gist of the method:
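CIB1-GST (1 uM final) and compound incubated 15 min at room temperature before adding FITC-alphaIIb peptide tracer (100 nM final). Competition for binding read by fluorescence polarization (ex 480, em 540) after another 15 min at room temperature.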
Background: qHTS replaces the single test concentration by a dilution series.

Assay [3] is described as follows: Primary qHTS for inhibitors of nuclear receptor binding SET domain protein 2 (NSD2) in an isogenic RCH-ACV NSD2 p.E1099K mutant (9B) (AID 1645876). Also: nearly all actives have a fitted effect of over 70% in size. Also: potency is read from the fitted curve at half-maximal effect.
Assay [4] concerns the target Glutathione peroxidase 1 (Homo sapiens) (UniProt P07203). The assay can be described thus: Primary qHTS Assay for Inhibitors of Recombinant Selenoprotein Glutathione Peroxidase 1 (GPX1) (AID 1845191). Also: nearly all actives have a fitted effect of over 65% in size. As to activity, negative = inhibition: % is scaled to controls: 0 for no effect and ±100 for the full control effect. The essentials: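 10 nM GPX1 + cpd, 30 min RT; start w/ 1 mM GSH, 0.5 mM cumene hydroperoxide, 0.5 mM NADPH, 100 nM GR, 0.01% BSA; buffer 50 mM Tris-HCl pH 7.5, 2 mM EDTA, 150 mM NaCl; Fl 340/450, 0 & 15 min.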

Assay [5] addresses Phospholipid hydroperoxide glutathione peroxidase GPX4 (Homo sapiens) (UniProt P36969). As to the kind of experiment: Primary qHTS Assay for Inhibitors of Recombinant Selenoprotein Glutathione Peroxidase 4 (GPX4) (AID 1845192). Also: nearly all actives have a fitted effect of over 65% in size. As to activity change, negative = inhibition: % is scaled to controls: 0 for no effect and ±100 for the full control effect. The essentials: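 NADPH consumption, followed by fluorescence at 340/450 nm between 0 and 15 min, reports GPX4 activity via coupled glutathione reductase (100 nM). Enzyme 200 nM was pre-exposed to compound 30 min; 0.5 mM cumene hydroperoxide and 1 mM GSH served as substrates.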

The target in assay [6] is Luciferin 4-monooxygenase (Photinus pyralis) (UniProt P08659). The assay can be described thus: Primary firefly luciferase (FLuc) qHTS assay for identification of artifact compounds. (AID 1845220). Also: nearly all actives have a fitted effect of over 60% in size.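 As to activity change, negative = inhibition: plate controls were DMSO vehicle for no effect and no enzyme for full effect.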 The settings on record: outcome: dose series up to 54.1 µM unless noted. The gist of the method:
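Compounds sat 15 min at room temperature with 10 uM luciferin and 10 uM ATP (pH 7.6 Tris acetate). Firefly luciferase (10 nM final) was then added, and luminescence was read 5 min later. Data normalized to no-enzyme and DMSO controls were Hill-fitted.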

Assay [7] deals with Nanoluciferase (engineered Oplophorus gracilirostris luciferase). The assay can be described thus: Primary Nanoluciferase (NLuc) qHTS assay for identification of artifact compounds. (AID 1845222).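 Also: 0% = DMSO and -100% = no enzyme.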 The essentials:
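Luminescence from secreted NLuc (filtered, 1:55-diluted S16 cell medium) read 5 min after Nano-Glo substrate; compounds preincubated 15 min, RT. Hill fits of inhibition normalized to DMSO and no-enzyme.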

In the next assay the test system is CRL-7250. The assay can be described thus: Cytotoxic Profiling of Annotated Libraries Using Quantitative High-Throughput Screening (AID 1296008). Also: nearly all actives have a fitted effect of over 60% in size. Also: potency is read from the fitted curve at half-maximal effect. As to conditions: Five cell lines viability, CellTiter-Glo ATP luminescence, 48-72 h; max response: hits give low values. The gist of the method: (§1)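 Cytotoxicity was measured as CellTiter-Glo ATP luminescence, read after 10 min at room temperature. Compound treatment of the cells lasted 48 or 72 hr at 37 degrees Celsius in a qHTS format.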
(In ATP-based viability assays light output follows the ATP content of the culture.)

In a further assay the test system is HEK293. The description is as above. As to conditions: Five cell lines viability, CellTiter-Glo ATP luminescence, 48-72 h; max response: hits give low values. The essentials:
as §1

The subject of another assay is HaCat. The description is as above. As to conditions: Five cell lines viability, CellTiter-Glo ATP luminescence, 48-72 h; max response: hits give low values. The gist of the method: as §1
The next assay deals with CASKI. The assay can be described thus: Primary qHTS to identify gynecologic anti-cancer compounds using libraries of approved drugs and bioactive compounds (AID 1345084). Also: nearly all actives have a fitted effect of over 55% in size. Also: potency is read from the fitted curve at half-maximal effect. As to conditions: Gynecologic cancer cell panel viability, ATPlite luminescence, 48 h; series mostly up to 57.5 µM. The essentials: (§2)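 Cell viability after 48 h drug treatment, ATPlite luminescence readout; five doses.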

For another assay, the system named is Tov112D. The assay is described as above. As to conditions: Gynecologic cancer cell panel viability, ATPlite luminescence, 48 h; series mostly up to 57.5 µM. The essentials: as §2
The next assay has as its system Es-2. The assay is described as above. As to conditions: Gynecologic cancer cell panel viability, ATPlite luminescence, 48 h; series mostly up to 57.5 µM. The essentials: as §2
The subject of another assay is JEG-3. The description is as above. The settings on record: Gynecologic cancer cell panel viability, ATPlite luminescence, 48 h; series mostly up to 57.5 µM. The essentials: as §2
A further assay relates to OV90. The description is as above. As to conditions: Gynecologic cancer cell panel viability, ATPlite luminescence, 48 h; series mostly up to 57.5 µM. The gist of the method: as §2
Another assay concerns Tov-21-G. The assay is described as above. As to conditions: Gynecologic cancer cell panel viability, ATPlite luminescence, 48 h; series mostly up to 57.5 µM. The gist of the method:
as §2

A further assay relates to NIH3T3. As to the kind of experiment: Cytotoxic Profiling of Annotated Libraries Using Quantitative High-Throughput Screening (AID 1296008). Also: nearly all actives have a fitted effect of over 60% in size. Also: potency is read from the fitted curve at half-maximal effect. The settings on record: Five cell lines viability, CellTiter-Glo ATP luminescence, 48-72 h; max response: hits give low values. The essentials:
as §1

Another assay has as its system C33A. As to the kind of experiment: Primary qHTS to identify gynecologic anti-cancer compounds using libraries of approved drugs and bioactive compounds (AID 1345084). Also: nearly all actives have a fitted effect of over 55% in size. Also: potency is read from the fitted curve at half-maximal effect. The settings on record: Gynecologic cancer cell panel viability, ATPlite luminescence, 48 h; series mostly up to 57.5 µM. The gist of the method: as §2
A further assay has as its system Hek293T. Described as above. The settings on record: Gynecologic cancer cell panel viability, ATPlite luminescence, 48 h, control line for the selectivity index; series mostly up to 57.5 µM. The gist of the method:
as §2

For another assay, the system named is PA-1. The description is as above. The settings on record: Gynecologic cancer cell panel viability, ATPlite luminescence, 48 h; series mostly up to 57.5 µM. The essentials: as §2

Several values for one entry are separate records, joined by “and”; a condition that tells them apart may be missing. Equal entries are not always repeated. A number with no mark means an inactive call. Results filed as inconclusive are left out. Activity calls are given as the source filed them. Calls follow the shape of the dose curve; as a rule, active = well fitted curve in the direction sought with a large enough effect; inconclusive = small, poorly fitted or top-dose-only effect, or another doubt; inactive = no such curve, though single readings can be large; an effect the other way counts as inactive or inconclusive. *1 amine or outer side, *2 acyl side, *3 side chain or, on linkers, in order; H or OH if unused. Where a SMILES comes first, the peptide text is derived from it. [ ]: non-standard residue; d: D form. X7 = O=C([C@@H](CC(O)CCl)O[*:1])[*:2]; aIle = CC[C@@H](C)[C@H](N)C(=O)O; NMeV = CN[C@H](C(=O)O)C(C)C; NMeA = CN[C@@H](C)C(=O)O; βAla = NCCC(=O)O

The values below come from PubChem BioAssay (NCATS).

Chain of Phospholipid hydroperoxide glutathione peroxidase GPX4 (Homo sapiens) (P36969 whole entry, looked up): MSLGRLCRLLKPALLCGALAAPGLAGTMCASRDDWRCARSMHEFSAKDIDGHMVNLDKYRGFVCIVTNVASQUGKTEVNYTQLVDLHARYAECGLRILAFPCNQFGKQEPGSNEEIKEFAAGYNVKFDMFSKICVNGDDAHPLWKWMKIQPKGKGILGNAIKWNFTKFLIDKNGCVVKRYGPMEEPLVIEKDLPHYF
Chain of Glutathione peroxidase 1 (Homo sapiens) (P07203 whole entry, looked up): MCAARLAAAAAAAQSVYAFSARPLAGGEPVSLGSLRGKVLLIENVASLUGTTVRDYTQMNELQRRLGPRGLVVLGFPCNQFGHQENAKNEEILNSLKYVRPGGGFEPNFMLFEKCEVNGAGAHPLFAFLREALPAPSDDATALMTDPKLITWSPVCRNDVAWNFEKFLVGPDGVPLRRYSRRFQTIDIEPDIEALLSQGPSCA
Chain of Calcium and integrin-binding protein 1 (Homo sapiens) (Q99828 whole entry, looked up): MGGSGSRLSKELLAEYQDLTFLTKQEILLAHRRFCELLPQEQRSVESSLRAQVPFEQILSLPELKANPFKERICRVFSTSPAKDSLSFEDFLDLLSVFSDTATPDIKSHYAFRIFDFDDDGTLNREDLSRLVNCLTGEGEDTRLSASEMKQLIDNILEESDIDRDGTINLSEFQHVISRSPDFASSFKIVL

For the molecule `N#Cc1cn([C@@H]2O[C@H](CO)[C@H](O)[C@@H]2O)c2ncnc(N)c12`, the Potency result in assay [1], in assay [2], in [4], in [5] and in assay [7] was “inactive” each time. In addition, the Potency in assay [3] was 12.9 nM (active); with CRL-7250, 58 nM (active); in the assay on HEK293, 46.1 nM (active); in the assay with HaCat, 92 nM (active); in the assay on CASKI, 282 nM (active); in the assay with Tov112D, 316 nM (active). Also, the result in assay [6] was inactive.

Regarding `CCc1nn(C)c(C(=O)NCc2ccc(Oc3ccc(C)cc3)cc2)c1Cl`, the Potency result (in assay [1]; in [2]; in assay [5]; in assay [7]; with Es-2; in the assay with JEG-3) was “inactive” each time. Further, the Potency result in the assay with Tov-21-G and in the assay with Tov112D was “inactive” throughout. Besides, the Potency in assay [3] was 817 nM (active); in the assay on CRL-7250, 6.5 nM (active); in the assay on HEK293, 7.3 nM (active); with OV90, 631 nM (active). In assay [6], the molecule was classed as inactive. The max response with HaCat is 1.94%.

Take `Nc1ncnc2c1ncn2[C@@H]1O[C@@H]2COP(O)(=S)O[C@H]2[C@H]1O` (stereo partly specified): the activity change, negative = inhibition in assay [1] is 16.2% [at 10.7 µM]. Besides, the Potency result in assay [2] was “inactive”. Moreover, the outcome was “inactive [at 9.23 µM]” in [3], “inactive [at 9.52 µM]” in [4], “inactive [at 9.73 µM]” in assay [5] and “inactive [at 11.6 µM]” in assay [6]. The activity, negative = inhibition in assay [7] was 0.0656% [at 11.6 µM]. The figures for the max response with CRL-7250 and in the assay with NIH3T3 were 1.79% and 4.38%, respectively. In addition, the outcome in the assay on HEK293 was inactive. Also, the activity change, negative = cytotoxicity in the assay on C33A is 2.33% [at 11.6 µM]; with CASKI it was -3.97% [at 11.6 µM]; in the assay on Es-2, 5.19% [at 11.6 µM]; in the assay with Hek293T, 0.669% [at 11.6 µM]; in the assay with JEG-3, 6.35% [at 11.6 µM]; with OV90, 0.349% [at 11.6 µM]. The activity change, negative = cytotoxicity was 15.5% [at 11.6 µM] with PA-1, 2.4% [at 11.6 µM] with Tov-21-G and 7.56% [at 11.6 µM] in the assay with Tov112D.

Turning to `CC[C@@H](C)[C@@H]1NC(=O)[C@@H]2CCCN2C(=O)[C@@H](CC(O)CCl)OC(=O)CCNC(=O)[C@H](C)N(C)C(=O)[C@H](C(C)C)N(C)C1=O` (stereo partly specified) (cyclo([NMeA][βAla][X7]P[aIle][NMeV])), the Potency result (in [1]; in [2]; in [4]; in assay [5]; in assay [7]; in the assay on CASKI) was “inactive” in each case. Besides, the Potency result with JEG-3 and in the assay with Tov-21-G was “inactive” throughout. In addition, the Potency was 608 nM (active) in assay [3]; 968 nM (active) in the assay on CRL-7250; 685 nM (active) with HEK293; 2.43 µM (active) with NIH3T3; 4.47 µM (active) with C33A; 4.47 µM (active) in the assay with Es-2. The figures for the Potency in the assay on OV90, with PA-1 and in the assay on Tov112D were 447 nM (active), 1 µM (active) and 3550 nM (active), respectively. The outcome in assay [6] was “inactive [at 25.7 µM]”. Besides, the max response in the assay on HaCat is -21.3%.

For `Cc1sc2c(c1C)C(c1ccc(Cl)cc1)=NC(CC(=O)Nc1ccc(O)cc1)c1nnc(C)n1-2` (stereo unspecified), the Potency result (in assay [1]; in assay [2]; in assay [5]; in assay [7]; with C33A; with CASKI) was “inactive” throughout. The Potency entry in the assay on Es-2, in the assay on Hek293T and in the assay with JEG-3 was “inactive” in each case. In addition, the Potency is 129 nM (active) and 263 nM (active) in assay [3]; 1160 nM (active) in the assay on CRL-7250; 1460 nM (active) in the assay with HEK293; 1.3 µM (active) in the assay on NIH3T3; 1.78 µM (active) in the assay on PA-1. Also, the molecule was called inactive in assay [6]. Also, the max response with HaCat is -9.94%.

On to `C[C@@H]1C[C@@H](O)[C@]2(O)O[C@@H]3C[C@@]4(C=O)C(CC[C@@H]5C4CC[C@]4(C)[C@@H](C6=CC(=O)OC6)CC[C@]54O)C[C@H]3O[C@@H]2O1` (stereo partly specified), for which the Potency entry (in assay [1]; in assay [2]; in assay [4]; in assay [7]; with C33A; with JEG-3) was “inactive” in each case. The Potency was 56.3 nM (active) in assay [3], 35.5 nM (active) in the assay with CRL-7250, 44.7 nM (active) with HEK293 and 252 nM (active) in the assay on HaCat. For the same molecule, the outcome in assay [6] was “inactive [at 25.7 µM]”.
